Source: PubChem BioAssay (NCI)
About 83,000 compounds went through this panel and 20% of them were active in at least one assay; those are over-represented in the sample as a whole.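 Method: cells in 96-well plates; compound added at one concentration; 48 h incubation; percent growth measured; values under 10 scored active.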 Activity calls are given as the source filed them.

Experiments:
Test in all cases: NCI-60 one-dose screen, 48 h (100 = growth as untreated, 0 = no growth, -100 = all killed)
Conditions in all cases: 10 µM unless noted
[1] = tested on: NCI-H23 lung
[2] = tested on: NCI-H226 lung
[3] = tested on: NCI-H322M lung
[4] = tested on: HOP-62 NSCLC
[5] = tested on: NCI-H460 lung
[6] = tested on: HOP-92 NSCLC
[7] = tested on: NCI-H522 lung
[8] = tested on: A549/ATCC NSCLC
[9] = tested on: 786-0 renal
[10] = tested on: COLO 205 colon
[11] = tested on: DU-145 prostate
[12] = tested on: K-562 leukemia
[13] = tested on: MALME-3M melanoma
[14] = tested on: MDA-MB-231 breast
[15] = tested on: RXF 393 renal
[16] = tested on: SF-268 CNS
[17] = tested on: SF-295 CNS
[18] = tested on: SF-539 CNS
[19] = tested on: UACC-257 melanoma
[20] = tested on: M14 melanoma

Measured: growth

Cc1c(O)c(O)cc2c3c(oc12)CC(c1ccc2c(c1)OCO2)CC3=O (stereo not given)
inactive: [1] 83.4% | [2] 81.2% | [3] 90.1% | [4] 75.2% | [5] 93.7% | [7] 53.3% | [8] 93.8% | [9] 100% | [10] 103% | [11] 97.7% | [12] 82.1% | [13] 105% | [14] 76.9% | [15] 115% | [16] 83.3% | [17] 106% | [18] 81.8% | [19] 94.7% | [20] 84%
active: [6] -37.4%

C[C@@H]1CC[C@@H]2[C@@H]1[C@H](OC(=O)/C=C/c1ccccc1)[C@]1(c3ccccc3)C[C@@H](NC(=O)CO)[C@@]2(C)O1
inactive: [1] 97.7% | [2] 88.8% | [3] 98.2% | [4] 96.8% | [5] 105% | [6] 65.5% | [7] 82.3% | [8] 95% | [9] 101% | [10] 99.7% | [11] 107% | [12] 84.4% | [13] 98.6% | [14] 96.9% | [15] 83.2% | [16] 93.6% | [17] 93.8% | [18] 97.9% | [19] 93% | [20] 105%

CS(=O)(=O)Nc1cc(-c2ccc3ncnc(Nc4ccc(F)c(Cl)c4)c3c2)cnc1Cl
active: [3] 3.88% | [6] -23.6% | [8] 1.72% | [9] 7.37% | [10] -57.2% | [13] -15.5% | [14] 5.12% | [15] -34.2% | [17] -17.5% | [18] 6.35% | [19] 4.62% | [20] 5.92%
inactive: [1] 16.9% | [2] 17.6% | [4] 15.1% | [5] 10.6% | [7] 14% | [11] 16.3% | [12] 18.7% | [16] 12.3%

Cc1ccc(/C=C/c2c(C(=O)/C=C/c3ccccc3)c(C)nc3ccccc23)cc1
active: [4] -18% | [5] -9.62% | [12] 8.62% | [13] -1.88% | [15] -3.35% | [18] -23.2%
inactive: [1] 27.5% | [2] 43.6% | [3] 46.8% | [6] 89.4% | [7] 11.1% | [8] 30.8% | [9] 25.8% | [10] 12.7% | [11] 12.8% | [14] 30.8% | [16] 54.1% | [17] 31.9% | [19] 12.3% | [20] 17.6%

C/C=C(/C)C(=O)O[C@@H]1CC(C)(C)CC2C34OC(=O)[C@@]21CC[C@@]3(C)[C@]1(C)CCC2C(C)(C)C(=O)CC[C@]2(C)C1C[C@@H]4Cl (stereo not given in full)
inactive: [1] 95.4% | [2] 86.7% | [3] 98.2% | [4] 94.5% | [5] 97.7% | [6] 74.7% | [7] 93% | [8] 91% | [9] 90.4% | [10] 98.8% | [11] 104% | [12] 85.6% | [13] 90.8% | [14] 93.4% | [15] 108% | [16] 93% | [17] 97.3% | [18] 85% | [19] 89.8% | [20] 93.1%

COc1ccc2c(c1)c(C(=O)c1nc(-c3cn(C)c4ccccc34)no1)cn2C
inactive: [1] 94.6% | [2] 83% | [3] 86.5% | [4] 92.5% | [5] 101% | [6] 110% | [7] 69.6% | [8] 90.7% | [9] 107% | [10] 97.7% | [11] 111% | [12] 72% | [13] 83.4% | [14] 104% | [15] 100% | [16] 103% | [17] 90% | [18] 97.2% | [19] 89% | [20] 104%
